The list is not random: actives were taken first. Their share in the collection is about 12%.
AmpC inh no detg = inhibitors of E. coli AmpC beta-lactamase without detergent | Potency, µM (series often up to 57.1 µM), inactives show top-dose activity change, negative = inhibition, actives largely listed as inhibitors | 0.52% of 330,000 active | AmpC nitrocefin hydrolysis, absorbance 480 nm, 0.0001% Triton | P00811;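 note: plate controls were no compound for no effect and no enzyme for full effect; nearly all actives have a fitted effect of over 20% in size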
Target sequence (P00811 whole entry, looked up): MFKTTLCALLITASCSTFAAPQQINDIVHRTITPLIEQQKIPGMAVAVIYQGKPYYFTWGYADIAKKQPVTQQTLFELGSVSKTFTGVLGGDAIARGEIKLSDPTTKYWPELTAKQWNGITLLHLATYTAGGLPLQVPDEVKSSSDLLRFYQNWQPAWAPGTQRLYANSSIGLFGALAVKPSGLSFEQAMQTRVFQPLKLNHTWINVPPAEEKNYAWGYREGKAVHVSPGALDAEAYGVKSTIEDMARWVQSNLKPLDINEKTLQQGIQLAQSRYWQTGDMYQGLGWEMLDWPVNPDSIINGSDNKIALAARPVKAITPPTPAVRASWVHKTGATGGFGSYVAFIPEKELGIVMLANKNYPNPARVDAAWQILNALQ
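20 mM phosphate pH 7.0 + 0.01% (detergent screen) or 0.0001% Triton X-100; 5.3 nM AmpC reagent; cpd preinc 15 min RT; nitrocefin (800 uM stock) to start; A480 q20 s × 4 min; Activity was normalised to no-enzyme and no-compound control wells.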
AmpC detergent = AmpC beta-lactamase inhibition with detergent present; AID 485294; Potency, µM (highest dose often 114 µM), inactives show at the highest dose activity change, negative = inhibition, usual class: inhibitors; AmpC hydrolysis of nitrocefin, absorbance 480 nm, 0.01% Triton; 0.041% of 370,000 active;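 note: 0% = no-compound wells and -100% = no-enzyme wells; nearly all actives have a fitted effect of over 25% in size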
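20 mM phosphate pH 7.0 + 0.01% (detergent screen) or 0.0001% Triton X-100; 5.3 nM AmpC reagent; cpd preinc 15 min RT; nitrocefin (800 uM stock) to start; A480 q20 s × 4 min; Activity was normalised to no-enzyme and no-compound control wells.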
Pf growth 96h = inhibits malaria parasite growth, 96 h | P. falciparum luciferase reporter growth, 96 h | AID 504834 | Potency, µM (series often up to 28.7 µM), for inactives: at the highest dose activity change, negative = inhibition, actives largely listed as inhibitors | 6.9% of 320,000 active; note: % is set by controls: 0 for no effect and ±100 for the full control effect
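Infected RBCs, 2% Hct / 0.05% parasitemia final; luciferase-reporter P. falciparum; cpd 96 h, 37 C, 5% CO2; luciferase detection reagent; luminescence.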
Sm TGR block = blocks Schistosoma mansoni thioredoxin glutathione reductase; Q962Y6; purified TGR, DTNB reduction, TNB absorbance 405 nm; Potency, µM (doses to about 114 µM), for inactives: top-dose activity change, negative = inhibition, hits mostly inhibitors; 3% of 360,000 active; AID 485364; note: % is set by controls: 0 for no effect and ±100 for the full control effect; nearly all actives have a fitted effect of over 60% in size
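Kinetic colorimetric format: TGR-catalysed, NADPH-driven DTNB reduction monitored via TNB absorbance. Enzyme dispensed at 20 nM; compound exposure 15 min at room temperature before reaction start.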
SARS PLpro yeast = inhibitors of SARS-CoV papain-like protease in yeast. Potency, µM (series often up to 32.9 µM), for inactives: at the top dose activity, positive = growth rescue, usual class: activators. S. cerevisiae expressing SARS-CoV PLpro, growth rescue. 0.19% of 330,000 active. AID 485353; calls by dose curve; note: 0% is about no effect; nearly all actives have a fitted effect of over 55% in size
Pf growth 48h = inhibits P. falciparum growth in the first generation, 48 h; P. falciparum luciferase growth in erythrocytes, 48 h; Potency, µM (series often up to 28.7 µM), inactives show at the top dose activity change, negative = inhibition, actives largely listed as inhibitors; 5.9% of 310,000 active; note: % is set by controls: 0 for no effect and ±100 for the full control effect
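Cell-based growth assay: transgenic P. falciparum expressing firefly luciferase, cultured in red cells within RPMI 1640 containing 0.5% w/v Albumax, 24 mM bicarbonate and gentamycin. A drop in luciferase activity indicates inhibition.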
The depositor's hits bear a star; ? = inconclusive; / = not tested or not shown. Unless noted, calls come from the whole dose curve; as a rule, active = well fitted curve in the direction sought with a large enough effect; inconclusive = small, poorly fitted or top-dose-only effect, or another doubt; inactive = no such curve, though single readings can be large; an effect the other way counts as inactive or inconclusive. Potency is the fitted concentration of half-maximal effect.

SMILES | AmpC inh no detg | AmpC detergent | Pf growth 96h | Sm TGR block | SARS PLpro yeast | Pf growth 48h
O=C(CCc1ccc(O)cc1)NNC(=S)NCCc1ccccc1 | -25.3% | -4.7% | 16.8% | 5.2% | 0.8% | -1.7%
NS(=O)(=O)c1ccc(CCNC(=O)CCCCCNc2nc(=S)[nH]c3ccccc23)cc1 | -29.2% | 0.0% | 2.94µM* | 0.2% | -6.5% | -7.2%
Cc1ccc(S(=O)(=O)Cn2nnnc2C(c2ccccc2)N2CCN(c3ncccn3)CC2)cc1 (centres undefined) | 48.6% | -9.4% | 73.1% | -0.6% | -12.4% | 9.28µM*
COc1ccc2ncc3c(-c4ccccc4)nn(-c4ccc(C)c(C)c4)c3c2c1 | / | 4.7% | / | -13.2% | / | /
Cc1cc(C)cc(NC(=O)C(c2ccccc2)N2CCCC2)c1 (centres undefined) | -8.0% | -0.8% | -6.8% | 9.5% | -1.7% | -18.7%
CSc1nnc(Cn2c(=O)sc3ccccc32)n1CCc1ccccc1 | 82.2% | ? | 13.1µM* | -14.0% | -5.9% | /
Cc1cc(=O)n(-c2ccc(Cl)cc2)c(=O)[nH]1 | -21.2% | 5.8% | 0.1% | 92.9% | -9.9% | 11.4%
CCCC(=O)N(c1ccc2oc(=O)sc2c1)S(=O)(=O)c1ccccc1 | 10µM* | ? | 77.4% | 2.2% | -0.4% | ?
COc1ccc(O[C@H]2C=C[C@@H](c3ccccc3)O[C@@H]2COC(=O)CC/C(C)=N/O[C@H](C)c2cn([C@@H]3COC[C@H]3O)nn2)cc1 | 302.9% | -0.3% | ? | -12.8% | 5.0% | 14.7µM*
O=C(/C=C/c1c[nH]c2ccccc12)c1ccccc1 | 15.8µM* | -9.3% | 330.8% | 9.4% | -79.7% | 369.6%
COc1cc(CN2CCN(C(=O)c3cccc4ccccc34)CC2)cc(OC)c1O | 11.6% | -9.6% | 14.7µM* | 6.31µM* | -1.1% | -0.3%
Cc1ccc(S(=O)(=O)c2cc(C#N)c(=O)[nH]c2N)cc1 | -32.4% | -4.4% | 46.9% | -1.2% | 0.6% | 6.0%
COc1ccc(NC(=O)CSc2nnc(Cc3cccn3C)n2-c2ccc(F)cc2)cc1OC | 134.6% | -13.8% | ? | 44.7µM* | -6.3% | ?
O=C(NCc1ccccn1)Nc1ccc(Br)cc1Cl | -15.9% | 3.5% | 9.28µM* | 2.4% | -0.4% | 50.4%
Cc1ccccc1C(=O)NC1CCN(CC(=O)Nc2ccccc2Cl)CC1 | 74.0% | 2.5% | 0.928µM* | -6.4% | -0.4% | -12.7%
Cc1cc(C)c(S(=O)(=O)NCC(c2ccco2)N2CCN(c3ccccc3)CC2)c(C)c1 (centres undefined) | / | 4.0% | / | 7.0% | / | /
COc1ccc(Nc2cc(NCCCO)c([N+](=O)[O-])c3nonc23)cc1 | -1.1% | 0.7% | ? | 2.6% | 2.5% | ?
CCc1cc(=O)[nH]c(SCc2ccc(C)cc2)n1 | -49.8% | -2.5% | -6.0% | -13.5% | -1.8% | 6.6%
CCOC(=O)c1nnn(CC(=O)N2N=C(c3cc(C)ccc3C)CC2c2ccc(OC)cc2)c1C(=O)OCC (centres undefined) | 54.6% | 1.8% | 9.28µM* | 12.0% | 2.3% | 14.7µM*
Cc1cc2oc(=O)cc(CN3CCN(C/C=C/c4ccccc4)CC3)c2cc1O | 12.3% | -5.3% | / | -13.6% | -2.3% | 2.94µM*
Cc1c(OCC(=O)C(C)(C)C)ccc2c(-c3ccccc3)cc(=O)oc12 | -19.3% | 2.1% | ? | 14.2% | -1.1% | -1.5%
CC(=O)c1cccc(OCc2cc(C(=O)N3C[C@@H](C)O[C@@H](C)C3)no2)c1 | 3.4% | -6.8% | ? | 3.16µM* | 0.4% | 18.9%
CCOc1ccc(C(=O)c2cn(CC(=O)Nc3ccc(C)c(C)c3)c3ccc(OCC)cc3c2=O)cc1 | / | 11.4% | / | 0.6% | / | /
CC(=O)c1ccc(N2CCN(C(=O)c3cc(-c4ccncc4)nc4ccc(Br)cc34)CC2)cc1 | -6.0% | 4.7% | -15.1% | 0.2% | -4.3% | 13.1µM*
CCCCCCN(C(=O)CCCCCN1C(=O)NC(c2ccc(-c3ccccc3)cc2)C(C(=O)OCc2ccccc2)=C1C)C(C(=O)NCCCC)c1ccccn1 (centres undefined) | 21.2% | -5.5% | 2.33µM* | ? | -0.1% | 2.94µM*
SMILES | AmpC inh no detg | AmpC detergent | Pf growth 96h | Sm TGR block | SARS PLpro yeast | Pf growth 48h
Cc1nc(SC(C)C(=O)NC2CCCCC2C)c2c(C)c(C)sc2n1 (centres undefined) | -11.0% | ? | 14.7µM* | -7.3% | -1.4% | 7.6%
Fc1cccc(Cl)c1CSc1nnc(COc2cccc3cccnc23)o1 | -14.7% | 3.7% | 17.7% | -0.8% | -4.1% | /
O=C(NCc1ccco1)c1cccc(NC(=O)c2ccco2)c1 | -29.1% | -2.7% | / | 44.7µM* | -2.6% | 14.3%
Cc1c(C(=O)NCc2ccc(F)cc2)oc2ccc(S(=O)(=O)N3CCOCC3)cc12 | 53.9% | ? | 17.8% | 6.9% | 1.2% | ?
COc1ccc2c(c1)CCN(C(=O)CCl)C2C1C(=O)CCCC1=O (centres undefined) | -14.1% | 0.1% | -21.5% | ? | 19.4% | 1.2%
COc1ccc(N2CCN(C(=O)c3cc4c(s3)CCCCC4)CC2)cc1 | 17.0% | 9.3% | ? | -11.0% | -1.3% | ?
CCOC(=O)C(C)C1(O)c2ccccc2-c2ncccc21 (centres undefined) | -0.6% | -10.2% | ? | 0.6% | 3.4% | 59.9%
CCOC(=O)C(C)Oc1cccc2c(=O)n(CC(=O)Nc3ccc(OCC)cc3)ccc12 (centres undefined) | -4.5% | ? | 5.6% | -2.7% | -2.6% | -6.5%
Cc1cc(=O)oc2c3c(cc(OCC(=O)NC4CC4)c12)OC(C)(C)CC3 | -18.2% | -8.8% | 14.7µM* | -0.6% | -10.0% | ?
N#CC1=C(N)Oc2ccc3ccc(O)cc3c2C1c1cccnc1 (centres undefined) | -46.6% | -4.8% | ? | 0.0% | 1.2% | 1.31µM*
COC(=O)c1ccc([C@H]2Nc3ccc(S(=O)(=O)Nc4ccc(F)cc4)cc3[C@H]3C=CC[C@H]32)cc1 | / | -7.2% | / | 31.6µM* | / | /
Cc1ccnc(NC(c2ccccc2F)c2ccc3cccnc3c2O)c1 (centres undefined) | / | 21.4% | / | 2.24µM* | / | /
CCOc1ccc2[nH]c(=O)c(C(c3nnnn3Cc3ccco3)N3CCC(C)CC3)cc2c1 (centres undefined) | -32.6% | 1.4% | 25.0% | 44.7µM* | 3.2% | ?
COc1ccc(NC(=O)c2c(NCc3ccc(C)o3)sc3c2CCC(C)C3)c(OC)c1 (centres undefined) | / | 16.6% | / | 28.2µM* | / | /
